{"source": "paper PMC4336329", "about": "(PLoS ONE, 2015)", "note": "Hit rate of the full screen: of about 310,000 compounds, about 14,000 (4.5%) showed an effect of 50% or more. Effects have a minus sign here. The entries come from a sample that favours strong results as a whole.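 Note: peak tail current of the secondary pulse compared with the same well before compound.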"}
{"biological_target": "human ether-à-go-go-related gene (hERG) potassium channel (human, UniProt Q12809)", "sequence (Q12809 whole entry, looked up)": "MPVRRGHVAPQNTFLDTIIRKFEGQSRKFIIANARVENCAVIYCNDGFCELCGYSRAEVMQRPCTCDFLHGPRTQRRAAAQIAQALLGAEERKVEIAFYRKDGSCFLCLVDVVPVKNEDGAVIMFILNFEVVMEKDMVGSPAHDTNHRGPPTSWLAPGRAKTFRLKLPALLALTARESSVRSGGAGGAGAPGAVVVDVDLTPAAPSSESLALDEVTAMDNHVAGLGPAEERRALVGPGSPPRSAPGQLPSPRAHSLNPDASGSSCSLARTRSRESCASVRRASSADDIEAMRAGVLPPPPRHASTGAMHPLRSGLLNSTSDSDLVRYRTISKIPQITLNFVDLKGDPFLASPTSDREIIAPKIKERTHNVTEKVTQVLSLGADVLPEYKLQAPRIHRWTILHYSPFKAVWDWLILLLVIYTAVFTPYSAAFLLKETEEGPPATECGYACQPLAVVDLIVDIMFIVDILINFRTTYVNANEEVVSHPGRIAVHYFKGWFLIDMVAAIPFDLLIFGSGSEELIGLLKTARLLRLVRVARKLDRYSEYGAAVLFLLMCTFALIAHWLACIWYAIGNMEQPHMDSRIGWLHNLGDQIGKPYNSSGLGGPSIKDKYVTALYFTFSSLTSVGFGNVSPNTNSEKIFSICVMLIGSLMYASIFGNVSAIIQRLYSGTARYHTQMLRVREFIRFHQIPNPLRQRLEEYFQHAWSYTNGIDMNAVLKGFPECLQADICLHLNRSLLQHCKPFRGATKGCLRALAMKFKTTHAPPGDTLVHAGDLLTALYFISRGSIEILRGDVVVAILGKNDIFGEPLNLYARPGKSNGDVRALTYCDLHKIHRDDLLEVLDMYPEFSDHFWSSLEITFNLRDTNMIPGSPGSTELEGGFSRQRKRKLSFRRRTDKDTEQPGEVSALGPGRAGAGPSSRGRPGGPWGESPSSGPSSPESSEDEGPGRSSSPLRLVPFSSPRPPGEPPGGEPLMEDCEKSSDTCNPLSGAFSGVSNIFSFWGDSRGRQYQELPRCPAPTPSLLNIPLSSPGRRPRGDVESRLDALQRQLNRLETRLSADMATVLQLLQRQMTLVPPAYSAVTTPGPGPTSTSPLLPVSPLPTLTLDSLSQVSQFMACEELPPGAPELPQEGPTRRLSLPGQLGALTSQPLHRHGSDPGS", "experiment": "primary screen, population patch clamp on CHO cells stably expressing hERG; higher = less effect of the substance", "units": {"hERG current change (%, negative = inhibition) at 10uM": "%"}}
{"smiles": "CCN(c1ccc(OC)cc1)S(=O)(=O)c1nnc(NC(=O)C2CCCCC2)s1", "hERG current change (%, negative = inhibition) at 10uM": 12.2}
{"smiles": "Cn1c(=O)c2cc(S(=O)(=O)NCCC(=O)NCCC3=CCCCC3)ccc2n(C)c1=O", "hERG current change (%, negative = inhibition) at 10uM": -15.8}
{"smiles": "Cc1cccc(NC(=O)N2CCN(Cc3ccc(Cl)cc3)CC2)c1", "hERG current change (%, negative = inhibition) at 10uM": -50.7}
{"smiles": "Cc1ccc2cc(S(=O)(=O)NCCC(=O)O)ccc2c1", "hERG current change (%, negative = inhibition) at 10uM": -2.04}
{"smiles": "COc1ccccc1-c1coc2c(CN3CCCC(C)C3)c(O)ccc2c1=O", "note": "(centres unmarked)", "hERG current change (%, negative = inhibition) at 10uM": -2.44}
{"smiles": "O=C(CN(c1ccccc1)S(=O)(=O)c1ccc(Cl)cc1)Nc1ccccc1C(=O)N1CCCC1", "hERG current change (%, negative = inhibition) at 10uM": -54.2}
{"smiles": "O=C(NCc1cccs1)C1CCN(S(=O)(=O)c2ccc3c(c2)OCCO3)CC1", "hERG current change (%, negative = inhibition) at 10uM": 16.5}
{"smiles": "CC1(C)Oc2ccc3ccc(=O)oc3c2C(/C=N/O)C1=O", "note": "(centres unmarked)", "hERG current change (%, negative = inhibition) at 10uM": 3.87}
{"smiles": "COCCSc1ccccc1C(=O)Nc1ccc([N+](=O)[O-])cc1OC", "hERG current change (%, negative = inhibition) at 10uM": -39.9}
{"smiles": "COc1cccc(N2CCN(S(=O)(=O)c3cccc4nsnc34)CC2)c1", "hERG current change (%, negative = inhibition) at 10uM": -10.6}
{"smiles": "O=C(CNC(=O)c1cccs1)c1ccc(Br)cc1", "hERG current change (%, negative = inhibition) at 10uM": 12.2}
{"smiles": "C(=C\\c1ccccc1)/CN1CCN(c2ncnc3c2oc2ccccc23)CC1", "hERG current change (%, negative = inhibition) at 10uM": -53.7}
{"smiles": "O=C(NCCc1cccs1)C1CC(c2cccc([N+](=O)[O-])c2)=NO1", "note": "(centres unmarked)", "hERG current change (%, negative = inhibition) at 10uM": -23.5}
{"smiles": "O=C(Nc1ccc(C(=O)NCCCN2CCN(c3ccc(F)cc3)CC2)cc1)C1=CSCCO1", "hERG current change (%, negative = inhibition) at 10uM": -54}
{"smiles": "Cc1cc(-c2cccs2)c2c(n1)sc1c(=O)[nH]c(=O)[nH]c12", "hERG current change (%, negative = inhibition) at 10uM": 5.3}
{"smiles": "COc1cc2c(cc1O)CC1c3c(cc(O)c(OC)c3-2)CCN1C", "note": "(centres unmarked)", "hERG current change (%, negative = inhibition) at 10uM": -59.2}
{"smiles": "Cn1c(=O)[nH]c2ccc([N+](=O)[O-])nc21", "hERG current change (%, negative = inhibition) at 10uM": 9.62}
{"smiles": "O=C(Cn1cncn1)N/N=C/c1cc([N+](=O)[O-])ccc1O", "hERG current change (%, negative = inhibition) at 10uM": 1.67}
{"smiles": "Cc1nnc2n(c1=O)N=C(c1ccc(Cl)cc1)CS2", "hERG current change (%, negative = inhibition) at 10uM": 6.25}
{"smiles": "CCOC(=O)CSc1nnc(-c2ccoc2C)n1-c1ccc(C)cc1", "hERG current change (%, negative = inhibition) at 10uM": -19.3}
{"smiles": "Cn1c(=O)c2c(SCC(=O)NCc3ccco3)nc(CC(C)(C)C)nc2n(C)c1=O", "hERG current change (%, negative = inhibition) at 10uM": -57.4}
{"smiles": "COc1ccc(OCCOc2ccc(/C=C3\\C(=N)N4N=C(C)SC4=NC3=O)cc2)cc1", "hERG current change (%, negative = inhibition) at 10uM": 6.54}
{"smiles": "CCn1c(SCc2nc(-c3ccccc3)no2)nnc1-c1ccco1", "hERG current change (%, negative = inhibition) at 10uM": -36.3}
{"smiles": "CC(=O)N1CCN(c2ccc(NC(=O)c3ccc(C(C)(C)C)cc3)cc2)CC1", "hERG current change (%, negative = inhibition) at 10uM": 0.16}
{"smiles": "Cc1onc(-c2c(Cl)cccc2Cl)c1C(=O)NC(=S)N1CCOCC1", "hERG current change (%, negative = inhibition) at 10uM": 6}
{"smiles": "Cc1ccnc(NC(=O)Nc2cccc(F)c2)c1", "hERG current change (%, negative = inhibition) at 10uM": -4.23}
{"smiles": "COC(=O)c1c(C)oc2c1cc(NS(=O)(=O)c1ccc(C(=O)O)cc1)c1ccccc12", "hERG current change (%, negative = inhibition) at 10uM": 7.86}
{"smiles": "O=C(CN1CCN(C(=O)c2c(F)cccc2F)CC1)Nc1ccccc1F", "hERG current change (%, negative = inhibition) at 10uM": -11.3}
{"smiles": "CCOC(=O)c1[nH]c2ccc(OC)cc2c1NC(=O)CCN1CCN(Cc2ccccc2)CC1", "hERG current change (%, negative = inhibition) at 10uM": -57.1}
{"smiles": "O=[N+]([O-])c1cc(S(=O)(=O)Nc2cccc(C(F)(F)F)c2)ccc1-n1nnc2ccccc21", "hERG current change (%, negative = inhibition) at 10uM": 0.81}
{"smiles": "CCCCNC(=O)Cn1cnc([N+](=O)[O-])n1", "hERG current change (%, negative = inhibition) at 10uM": 10.8}
{"smiles": "CCOC(=O)N1CCN(C(=O)/C(=C/c2ccc(F)cc2)NC(=O)c2ccccc2)CC1", "hERG current change (%, negative = inhibition) at 10uM": -48.5}
{"smiles": "CCOc1cc(Br)ccc1S(=O)(=O)NCc1ccccc1", "hERG current change (%, negative = inhibition) at 10uM": -30.3}
{"smiles": "c1ccc(C2CCCN(Cc3nc(CC4CC4)no3)CC2)cc1", "note": "(centres unmarked)", "hERG current change (%, negative = inhibition) at 10uM": 2.97}
{"smiles": "Cc1ccc(-c2nnc(OCCN3CCOCC3)c3ccccc23)cc1", "hERG current change (%, negative = inhibition) at 10uM": -43.4}
{"smiles": "Cn1nccc1C(=O)N1CCc2c([nH]c3ccccc23)C1c1ccc(F)cc1", "note": "(centres unmarked)", "hERG current change (%, negative = inhibition) at 10uM": -19.4}
{"smiles": "COc1ccccc1NC(=O)CSC1=NCCN1.Cl", "hERG current change (%, negative = inhibition) at 10uM": 36.3}
{"smiles": "Cc1cc(C(=O)Nc2ccccc2C)n(-c2ccccc2)n1", "hERG current change (%, negative = inhibition) at 10uM": 16.5}
{"smiles": "CCOc1ccc(-n2c(SCC(N)=O)nnc2-c2ccco2)cc1", "hERG current change (%, negative = inhibition) at 10uM": -1.15}
{"smiles": "CCc1ccc(CN(C)CC(O)COc2cccc3ccccc23)cc1", "note": "(centres unmarked)", "hERG current change (%, negative = inhibition) at 10uM": -25.2}
{"smiles": "Cc1cccc(OCC(=O)Nc2ccc(S(=O)(=O)Nc3onc(C)c3C)cc2)c1C", "hERG current change (%, negative = inhibition) at 10uM": 13.3}
